Records with an inconclusive call do not appear. Activity calls are given as the source filed them. Calls follow the shape of the dose curve; as a rule, active = well fitted inhibition curve with a large enough effect; inconclusive = small, poorly fitted or top-dose-only effect; inactive = no such curve, though single readings can be large or run the other way.
Potency is read from the fitted curve at half-maximal effect.

The assay is described as follows: BET inhibitor-based combinations targeting novel dependencies in MECOM-rearranged (r) AML: OCI-AML3 cell line (AID 2202232). Also: nearly all actives have a fitted effect of over 35% in size. The following applies: CellTiter-Glo luminescence, 48 h; Potency: OCI-AML3 viability; series mostly up to 46 µM. In a few lines: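 Here, 11-point titrations of each agent were applied to 500 seeded cells and incubated 48 hr; CellTiter-Glo signal, scaled against DMSO and empty wells, was integrated as AUC, then Z-scored within the individual line.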
On the technique in general: Cellular ATP, detected with luciferase, serves as a proxy for viable cell number.
As to `Clc1ccc(C(c2ccc(Cl)cc2)n2cc[n+](CC(OCc3ccc(Cl)cc3Cl)c3ccc(Cl)cc3Cl)c2)cc1` (centres undefined), the Potency was 5.9 µM (active). Take `NC(N)=NC(=O)c1nc(Cl)c(N)nc1N`: the Potency is 9.59 µM (active).

On to `CN1CCC(=C2c3ccccc3CC(=O)c3sccc32)CC1`, for which the Potency was 18.6 µM (active). To `Oc1ccc(/C=C/c2cc(O)cc(O)c2)cc1` belongs 14.8 µM (active).

Regarding `COc1cc(SC)ccc1C(=O)N1CCC(Cc2ccccc2)CC1`, the Potency result was “inactive”. Regarding `O=C(c1ccc(OCCN2CCCCC2)cc1)c1c(-c2ccc(O)cc2)sc2cc(O)ccc12`, the Potency is 11.8 µM (active). As for `Cc1cccc(-c2[nH]c(C(C)(C)C)nc2-c2ccc3nccnc3c2)n1`, the entry is “inactive”; as for `CCn1cc(C(=O)O)c(=O)c2cc(F)c(N3CCNC(C)C3)c(F)c21` (centres undefined), “inactive”; as for `CN(C)CCC=C1c2ccccc2C=Cc2ccccc21`, 16.6 µM (active). Consider `CC(C)c1ccc2c(c1)c(SC(C)(C)C)c(CC(C)(C)C(=O)O)n2Cc1ccc(Cl)cc1`, for which the Potency is 20.9 µM (active).

Consider `Oc1ccc2ccccc2c1SSc1c(O)ccc2ccccc12`, for which the Potency was 6.61 µM (active).

As to `CC[C@H](C)C(=O)O[C@H]1CCC=C2C=C[C@H](C)[C@H](CC[C@@H]3C[C@@H](O)CC(=O)O3)[C@H]21`, the Potency is 11.8 µM (active). As for `CC(=O)N1CCN(c2ccc(OC[C@H]3CO[C@](Cn4ccnc4)(c4ccc(Cl)cc4Cl)O3)cc2)CC1`, the entry is “inactive”; as for `Cc1cnc(C(=O)NCCc2ccc(S(=O)(=O)NC(=O)NC3CCCCC3)cc2)cn1`, “inactive”.

The record behind these values is PubChem BioAssay (NCATS).
